# Screening results (PubChem)
# The list is not random: actives were taken first. Their share in the collection is about 4.3%.
# CR mimetic SO – yeast age-related superoxide inhibition as caloric restriction mimetic. superoxide response (% of plate mean), % at 10 µM. AID 2690. S. cerevisiae aged cells, superoxide DHE fluorescence; stronger effect = lower value. 330,000 compounds, 0.18% hits;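 active means superoxide response under a set limit, about three screen SD below normal, cut at about 65% in these data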;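 further: yeast aged for seven days with compound at 30 °C before DHE staining; 100% = average MFI of all compound-treated wells on the plate with controls excluded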
# NR3A LBD binder – modulators (binders) of human NR3A ligand-binding domain. NR3A LBD differential scanning fluorimetry, Tm shift; 0% = protein alone, 100% = glycine-bound protein. Tm shift relative to glycine control, % at 25 µM. 340,000 compounds, 2.5% hits. AID 1259313;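 active means melting temperature shift of at least 10% of the positive control shift, at one fixed dose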
# UBC13 polyUb – human UBC13 polyubiquitination inhibition; P61088; UBC13 polyubiquitin chain formation, TR-FRET; inhibition, % at 20 µM; 330,000 compounds, 0.47% hits; AID 485273; in the data active means inhibition above about 45%, passing the limit was not always enough; inconclusive means no clear call, values can overlap the other calls
# Target sequence (P61088 whole entry, looked up): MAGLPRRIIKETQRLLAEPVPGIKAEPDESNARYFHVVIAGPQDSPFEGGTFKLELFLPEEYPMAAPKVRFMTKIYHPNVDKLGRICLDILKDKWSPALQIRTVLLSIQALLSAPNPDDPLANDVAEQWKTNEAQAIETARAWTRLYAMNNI
# NALP1 inh – NALP1 inhibition | S. cerevisiae NALP1/ASC/caspase-1 growth, X-gal OD620, 72 h | inhibition, % at 10 µM | 280,000 compounds, 0.61% hits | AID 2071; in the data active means inhibition mostly above about 24%, no sharp cut-off; inactive means mostly below about 32%
# dFosB activator – activators of mouse delta FosB homodimer; P13346; purified delta FosB, TAMRA-CDK5 oligo fluorescence polarization; percent of positive-control signal above neutral wells; activation, % at 25 µM; 340,000 compounds, 0.99% hits;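 active means mean activation above about 17%, with every replicate also reaching it, limit read from the data, passing the limit was not always enough; inconclusive means only one of the two conditions met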
# The depositor's hits bear a star; u = inconclusive; x = not tested or not shown.
SMILES,CR mimetic SO,NR3A LBD binder,UBC13 polyUb,NALP1 inh,dFosB activator
Cc1nnc(N/N=C/c2c[nH]c3ccccc23)[nH]c1=O,88,25*,6,x,-3
O=C(Nc1nc(-c2ccccn2)cs1)Nc1ccc(F)cc1F,84,14*,-16,-8,-15
CN(CC(=O)Nc1ccccc1Oc1ccccc1)Cc1ccccc1F,97,0,7,18,-6
O=C(c1ccccc1)c1cccc[n+]1[O-],115,0,-1,17,2
O=C(Nc1cccnc1)c1cc(-c2cccnc2)nc2ccc(Br)cc12,87,-7,15,15,-22
CCOC(=O)c1c(NC(=O)CN2C(=O)CN(C)C2=O)sc(C)c1C,99,-2,-2,8,-8
O=C1C=C(c2ccc3cc[nH]c3c2)C[C@@H](c2ccc3c(c2)OCO3)C1,102,21*,-11,x,-12
COc1cccc(N2CCN(C(=O)CN3C(=O)NC(C)(c4ccc5ccccc5c4)C3=O)CC2)c1 (stereo not given),104,19*,2,x,-7
N#Cc1ccc(NC(=O)Nc2cccc(C#N)c2)cc1,90,26*,x,19,-12
CCOC(=O)N1CCN(c2c(NCCCN(CC)CC)c(=O)c2=O)CC1,100,-2,-8,45*,3
NC(=O)[C@@H]1CCCCNc2c(F)cc([N+](=O)[O-])cc2C(=O)N[C@@H](CCCN=C(N)N)C(=O)NCC(=O)N1,103,-3,24,23,15
CN1/C(=C/c2cc[n+](C)c3ccccc23)C=Cc2ccccc21,x,0,x,0,51*
CC(C)Oc1cccc(C(=O)NC(=S)Nc2cccc(C(F)(F)F)c2)c1,89,-4,-3,20,4
O=C(Nc1cccc(NC(=O)c2cccs2)c1)c1ccc(F)cc1,98,0,6,6,-7
Cc1c(C)n(Cc2ccccc2)c2ncnc(Cl)c12,91,0,8,16,1
Cc1ccc(-c2ccc(/C=N/n3cnnc3)o2)cc1,108,0,-6,39*,-3
COc1ccc(NC(=O)c2cnn(-c3ccccc3)c2C)c(OC)c1,95,-3,-6,22,-1
CSCCC(NS(=O)(=O)c1ccccc1F)C(=O)NCc1cccnc1 (stereo not given),103,1,-1,x,-1
C(=Cc1c[nH]c2ccccc12)c1nccc2ccccc12,x,-8,x,x,-34
Cc1cc(C(=O)COC(=O)c2ccc(Cl)c(S(N)(=O)=O)c2)c(C)n1C1CC1,99,0,1,x,-8
O=C(N/N=C/c1c(O)ccc2ccccc12)c1ccc(Br)o1,91,7,-17,-6,30*
COc1ccc(-c2cn3ccccc3n2)cc1,94,26*,12,12,2
CN(C)CCN(C(=O)c1ccc2c(c1)CCCC2)c1nc2c(F)cccc2s1,104,-4,-17,42*,-12
CC12COC3(C(=O)Nc4ccc([N+](=O)[O-])cc4)CC1CCC32C (stereo not given),103,17*,-7,15,-6
CCOC(=O)c1ccc(NC(=S)N2CCCC(C(=O)N3CCCC3)C2)cc1 (stereo not given),93,11*,5,0,-12
SMILES,CR mimetic SO,NR3A LBD binder,UBC13 polyUb,NALP1 inh,dFosB activator
CCc1nnc(NS(=O)(=O)c2ccc(NC(=O)c3cc(Cl)ccc3Cl)cc2)s1,111,-7,-9,39*,-2
CN(C1=C(NC(=O)c2ccccc2)C(=O)c2ccccc2C1=O)C1CCS(=O)(=O)C1 (stereo not given),173,x,-78,43*,-3
Cc1c(CN2CCC(CO)(CCOc3ccccc3)CC2)[nH]c2c(Cl)cccc12,112,-3,26,11,21*
CCCNS(=O)(=O)c1ccc(CCC(=O)NCCc2ccc(OC)c(OC)c2)cc1,97,-2,1,-9,-1
COc1ccc2nc(C)cc(Nc3ccc(C)cc3)c2c1,104,1,-5,15,8
COc1ccc(C(=O)Nc2ccc(C(=O)NCCc3ccccc3)cc2)cc1,66,22*,2,-4,-3
Nc1cc(Cl)ccc1Nc1ccncc1,104,0,x,9,0
